Measurements as given in PubChem BioAssay AID1159580 (chemical genetic matrix, 2015).
Where “and” joins values, the source holds several entries; their conditions need not be identical. Equal values may be shown once. About 2,000 (36%) of roughly 5,500 compounds were called active. About 18% were inconclusive and are not listed. Rule as the data show it: active = normalized growth mostly below about 0.91 (no sharp cut-off); inconclusive = no clear call, values can overlap the other calls; inactive = mostly above about 0.92. The list shows a part of the results.

Experiment: chemical genetic growth profiling, strain panel (AID 1159580);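 also: tested at 20 µM; growth read once vehicle control cultures reached saturation at 30 °C; 1 = growth at the plate median or of vehicle wells; lower values mean less growth of the strain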
Conditions: S. cerevisiae deletion strains, growth OD

Measured: normalized growth

ClC(Cl)=C(c1ccc(Cl)cc1)c1ccc(Cl)cc1
active: locus YER167W, strain BCK2, stronger effect = lower value 0.887
inactive: locus YAL013W, strain DEP1, stronger effect = lower value 0.976 | locus YAL021C, strain ccr4, stronger effect = lower value 0.995 | locus YAL026C, strain drs2, stronger effect = lower value 0.999 | locus YAL030W, strain snc1, stronger effect = lower value 0.982 | locus YBL061C, strain skt5, stronger effect = lower value 0.985 | locus YBR009C, strain hhf1, stronger effect = lower value 0.987 | locus YBR021W, strain FUR4, stronger effect = lower value 1 | locus YBR023C, strain chs3, stronger effect = lower value 0.983 | locus YBR171W, strain sec66, stronger effect = lower value 0.986 | locus YBR229C, strain ROT2, stronger effect = lower value 0.957 | locus YBR231C, strain swc5, stronger effect = lower value 0.976 | locus YBR279W, strain paf1, stronger effect = lower value 0.994 | locus YCL011C, strain gbp2, stronger effect = lower value 1 | locus YCL016C, strain dcc1, stronger effect = lower value 0.993 | locus YCL029C, strain bik1, stronger effect = lower value 0.941 | locus YCL061C, strain MRC1, stronger effect = lower value 0.983 | locus YCL069W, strain vba3, stronger effect = lower value 0.995 | locus YCR088W, strain abp1, stronger effect = lower value 0.998 | locus YDL005C, strain med2, stronger effect = lower value 0.979 | locus YDL035C, strain GPR1, stronger effect = lower value 0.971 | locus YDL040C, strain nat1, stronger effect = lower value 0.994 | locus YDL074C, strain BRE1, stronger effect = lower value 1.04 | locus YDL101C, strain DUN1, stronger effect = lower value 0.948 | locus YDL134C, strain PPH21, stronger effect = lower value 0.967 | locus YDL185W, strain tfp1, stronger effect = lower value 0.964 | locus YDL192W, strain arf1, stronger effect = lower value 0.958 | locus YDR001C, strain nth1, stronger effect = lower value 0.998 | locus YDR069C, strain doa4, stronger effect = lower value 0.985 | locus YDR101C, strain arx1, stronger effect = lower value 0.963 | locus YDR137W, strain rgp1, stronger effect = lower value 1.04 | locus YDR150W, strain NUM1, stronger effect = lower value 0.945 | locus YDR159W, strain sac3, stronger effect = lower value 0.986 | locus YDR162C, strain NBP2, stronger effect = lower value 0.95 | locus YDR195W, strain ref2 1 | locus YDR297W, strain sur2, stronger effect = lower value 0.995 | locus YDR318W, strain mcm21, stronger effect = lower value 0.961 | locus YDR334W, strain swr1, stronger effect = lower value 0.986 | locus YDR335W, strain msn5, stronger effect = lower value 0.992 | locus YDR388W, stronger effect = lower value 0.949 | locus YDR392W, strain spt3, stronger effect = lower value 0.967 | locus YDR502C, strain sam2, stronger effect = lower value 0.95 | locus YEL003W, strain gim4, stronger effect = lower value 0.997 | locus YEL037C, strain rad23, stronger effect = lower value 1.01 | locus YEL061C, strain CIN8 (second series), stronger effect = lower value 0.996 | locus YEL061C, strain CIN8, stronger effect = lower value 0.966 | locus YER015W, strain faa2, stronger effect = lower value 0.983 | locus YER016W, strain bim1, stronger effect = lower value 1 | locus YER110C, stronger effect = lower value 0.946 | locus YER111C, strain swi4, stronger effect = lower value 0.991 | locus YER155C, strain BEM2 (second series), stronger effect = lower value 0.983 | locus YER155C, strain BEM2, stronger effect = lower value 0.927 | locus YFR010W, strain ubp6, stronger effect = lower value 0.989 | locus YGL078C, strain dbp3, stronger effect = lower value 0.951 | locus YGL086W, strain mad1, stronger effect = lower value 0.955 | locus YGL167C, strain pmr1, stronger effect = lower value 0.994 | locus YGL173C, strain kem1, stronger effect = lower value 0.994 | locus YGL227W, strain vid30, stronger effect = lower value 0.995 | locus YGL240W, strain doc1, stronger effect = lower value 0.991 | locus YGL248W, strain PDE1, stronger effect = lower value 0.959 | locus YGL253W, strain hxk2, stronger effect = lower value 0.993 | locus YGR078C, strain PAC10, stronger effect = lower value 0.974 | locus YGR135W, strain pre9, stronger effect = lower value 0.966 | locus YGR229C, strain SMI1, stronger effect = lower value 0.998 | locus YGR252W, strain gcn5, stronger effect = lower value 1.03 | locus YHR013C, strain ard1, stronger effect = lower value 0.998 | locus YHR027C, strain rpn1, stronger effect = lower value 0.989 | locus YHR030C, strain SLT2, stronger effect = lower value 0.95 and 1.05 | locus YHR079C, strain IRE1 (second series), stronger effect = lower value 0.951 | locus YHR079C, strain IRE1, stronger effect = lower value 1.03 | locus YHR094C, strain hxt1, stronger effect = lower value 0.948 | locus YHR129C, strain ARP1, stronger effect = lower value 0.963 | locus YHR142W, strain chs7, stronger effect = lower value 0.986 | locus YHR200W, strain rpn10, stronger effect = lower value 0.951 | locus YIL066C, strain RNR3, stronger effect = lower value 0.929 | locus YIL073C, strain SPO22, stronger effect = lower value 0.941 | locus YIL125W, strain kgd1, stronger effect = lower value 0.948 | locus YIR030C, strain dcg1, stronger effect = lower value 0.944 | locus YJL092W, strain hpr5, stronger effect = lower value 0.999 | locus YJL095W, strain BCK1 (second series), stronger effect = lower value 0.995 | locus YJL095W, strain BCK1, stronger effect = lower value 0.961 and 1.05 | locus YJL115W, strain asf1, stronger effect = lower value 0.991 | locus YJL129C, strain trk1, stronger effect = lower value 0.964 | locus YJL134W, strain LCB3, stronger effect = lower value 0.961 | locus YJL154C, strain vps35, stronger effect = lower value 0.998 | locus YJL164C, strain tpk1, stronger effect = lower value 0.979 | locus YJL166W, strain qcr8, stronger effect = lower value 0.975 | locus YJL168C, strain set2, stronger effect = lower value 0.949 | locus YJL187C, strain SWE1 (second series), stronger effect = lower value 0.958 | locus YJL187C, strain SWE1, stronger effect = lower value 0.995 | locus YJR043C, strain POL32, stronger effect = lower value 0.966 | locus YJR066W, strain TOR1, stronger effect = lower value 0.975
